Results taken from PubChem BioAssay (NCI).
This is part of a sample that, as a whole, favours compounds with a hit. Of some 83,000 tested, about 20% had one in any assay.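 For each line, cells grew in 96-well plates with the test compound present at a single concentration for 48 hours.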 Activity calls are given as the source filed them. How the source made its calls: active means growth percent below 10; inactive means the rest.

Each molecule was assayed on MDA-MB-468 breast (assay: NCI-60 one-dose screen, 48 h (100 = growth as untreated, 0 = no growth, -100 = all killed)). Conditions: 10 µM unless noted.
In the case of `COc1cc(OC)c(/C=C/C(=O)c2c(OC)cccc2OC)c(OC)c1`, the growth is reported as -15.6% (active). With `CC(=O)Oc1ccc(/C(=C(\C)c2ccc(Cl)cc2)c2ccc(OCCN3CCCCC3)cc2)cc1` the growth was -25% (active). `Cc1cc2c(cc1C)[n+](Cc1ccc3ccccc3c1)cn2Cc1ccc2ccccc2c1` was tested, and the growth was -76.4% (active). In the case of `c1csc(-c2[nH]nc3c2CCc2ccccc2-3)c1`, the growth is reported as -18.7% (active). `Fc1cccc(COc2ccc(Nc3ncnc4onc(-c5ccccc5)c34)cc2)c1` was tested, and the growth was 9.54% (active). `Cc1ccc(S(=O)(=O)N/N=C\c2cc(Cl)ccc2O)cc1` was tested, and the growth was 68.4% (inactive). In the case of `CC(CCC(=O)O)(NC(=O)c1ccc([N+](=O)[O-])cc1)C(=O)O` (configuration not stated), the growth is reported as 112% (inactive). With `O=S(=O)(Nc1ccccn1)c1ccc(N=Nc2ccc(O)c3ncccc23)cc1` the growth was 4.46% (active). With `CNS(=O)(=O)c1cccc(-c2ccc3c4c(n(C)c(=O)c3c2)-c2ccccc2C4=O)c1` the growth was 83.4% (inactive). In the case of `COc1cc(Cl)cc(-c2nn(-c3cccc(NC(=O)c4cc(C(F)(F)F)cc(C(F)(F)F)c4)c3)cc2-c2ccncc2)c1`, the growth is reported as 46.5% (inactive). `COc1ccc(/C=c2/c(=O)[nH]c3nc4sc(C)c(C)c4c(=O)n23)cc1` was tested, and the growth was 83.1% (inactive). For `COc1ccc(C2=NN(c3ccc(S(N)(=O)=O)cc3)C(c3ccc(Cl)cc3)C2)c(O)c1` (configuration not stated), the growth was 61.7% (inactive). In the case of `COc1cc2nc(-c3ccc(Cl)cc3)cc(OCCCN3CCC(O)CC3)c2cc1OC`, the growth is reported as 52.9% (inactive). With `COC(=O)C1=C(C(=O)ON)[C@@H]2C=C[C@@]1([C@@H](Cc1ccccc1)Nc1ccccc1)O2` the growth was -38.8% (active). For `C/C(=N\O)c1ccccn1`, the growth was 97.6% (inactive). `CC(=O)Nc1c(Cl)cc(Cl)c2c1Cc1cc([N+](=O)[O-])ccc1-2` was tested, and the growth was 94.9% (inactive). For `Cc1cc(=O)[nH]c2c(C#N)cnn12`, the growth was 106% (inactive). In the case of `O=c1ccn(C2CC(O)C(O)C(CO)O2)c(=O)[nH]1` (configuration not stated), the growth is reported as 149% (inactive). With `COc1ccc(C(=O)/C=C/c2cc3ccccc3[nH]c2=O)cc1` the growth was 17.6% (inactive). `COc1ccc(NC(=O)COc2ccccc2)c(C(N)=O)c1` was tested, and the growth was 16.6% (inactive). With `C=CC[C@]1(O)CC[C@H]2[C@@H]3CCc4cc(O)ccc4[C@H]3CC[C@@]21C` the growth was 87.4% (inactive). In the case of `O=C(C[C@@H](C(=O)NCc1cccc(C(F)(F)F)c1)N1C(=O)[C@@H](N2C(=O)OC[C@@H]2c2ccccc2)[C@H]1/C=C/c1ccccc1)NC1CCN(Cc2ccccc2)CC1`, the growth is reported as -1.25% (active). `Cc1ccc2c(n1)C(=O)C(Cl)=C(Nc1cccc(C)c1C)C2=O` was tested, and the growth was -63.3% (active). For `O=c1ccc(N=Nc2ccc([N+](=O)[O-])cc2)ccc1O`, the growth was -15.7% (active). With `O=C(N=Nc1c(O)[nH]c2ccccc12)c1oc2ccccc2c1CN1CCN(c2ccccc2)CC1` the growth was -46% (active). In the case of `Fc1ccc(Nc2ncnc3ccc(-c4cn[nH]c4)cc23)cc1Cl`, the growth is reported as -21.9% (active). In the case of `COc1cccc(C(c2cc3c(cc2O)OCO3)N2CCOCC2)c1OC` (configuration not stated), the growth is reported as 90.6% (inactive).
